Rab9 prom act: activates the Rab9 promoter | Huh7 Rab9 promoter-luciferase reporter, luminescence, 24 h | Potency, µM (titrated, usually from 9.22 µM), inactives show at the highest dose activation, negative = inhibition, actives largely listed as activators | hit rate 2.8% among 320,000 | AID 485297; note: % of control where 0% means no effect; nearly all actives have a fitted effect of over 60% in size
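Cells were plated at 1500 per well in reduced-serum medium with 10% FBS and left 2 h. Compound in DMSO was then added for 24 h at 37 °C. Reporter signal was read by luminescence after 10 min with luciferase detection reagent.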
NPC1 prom act: activates the NPC1 promoter; hit rate 2.4% among 320,000; Potency, µM (titrated, usually from 9.22 µM), inactives show at the top dose activation, usual class: activators; Huh7 NPC1 promoter luciferase reporter, 24 h; note: % of control where 0% means no effect; nearly all actives have a fitted effect of over 60% in size
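Huh7 cells stably carrying NPC1 promoter–luciferase, plated in Opti-MEM with 10% FBS for 2 h, were exposed to compound in DMSO for 24 h at 37 °C; luciferase reagent was added for 10 min and luminescence read.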
SMN2 splice enh: SMN2 splice variant enhancement. HEK293 SMN2-luciferase splicing reporter, luminescence, 30-36 h. AID 1458. hit rate 2.8% among 210,000. Potency, µM (titrated, usually from 46.1 µM), for inactives: top-dose activity change, positive = activation, actives largely listed as activators; note: % of control where 0% means no effect; nearly all actives have a fitted effect of over 55% in size
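HEK293 cells carry an SMN2 […]–luciferase reporter in which exon 7 inclusion puts luciferase in frame. Cells were plated 10-12 h before compound addition, then incubated 30-36 h at 37C. ONE-Glo luminescence was read; sodium butyrate at 4.5 mM final served as control.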
ELG1 genotox: genotoxicity induction in ELG1-luciferase HEK293T cells; Potency, µM (top dose mostly 46 µM), for the others: at the top dose activity change, positive = activation, hits mostly activators; hit rate 1.3% among 330,000; HEK293T ELG1-luciferase reporter, luminescence, 16 h; note: % of control where 0% means no effect; nearly all actives have a fitted effect of over 60% in size
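Step 1: seed 2,000 HEK293T ELG1-luciferase cells per well. Step 2: add compound or DMSO, incubate 16 hr at 37 °C. Step 3: ONE-Glo, 30 min at room temperature, read luminescence.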
Luc counter: counter-screen: inhibitors of Kinase-Glo firefly luciferase. Q27757. Kinase-Glo luciferase, ATP luminescence, 8 min. Potency, µM (highest dose often 38.3 µM), for inactives: at the highest dose activity change, negative = inhibition, most hits filed as inhibitors. hit rate 0.28% among 200,000. AID 1379; note: % is set by controls: 0 for no effect and ±100 for the full control effect; nearly all actives have a fitted effect of over 60% in size
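Luminescence was the read-out, taken after 8-minute incubation at ambient temperature. Luciferase turned over luciferin with 10 uM ATP in imidazole pH 7.2 buffer containing KCl, MgCl2, Tween 20 and BSA.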
FLuc counter: inhibits or activates purified firefly luciferase, miR-21 counter-screen; P08659; purified FLuc, Km substrates, luminescence inhibition; Potency, µM (series often up to 57.5 µM), without a hit: top-dose activity change, negative = inhibition, actives largely listed as inhibitors; hit rate 6.9% among 360,000; AID 588342;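 note: plate controls were vehicle for no effect and reference inhibitor for full effect; nearly all actives have a fitted effect of over 55% in size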
Target sequence (P08659 whole entry, looked up): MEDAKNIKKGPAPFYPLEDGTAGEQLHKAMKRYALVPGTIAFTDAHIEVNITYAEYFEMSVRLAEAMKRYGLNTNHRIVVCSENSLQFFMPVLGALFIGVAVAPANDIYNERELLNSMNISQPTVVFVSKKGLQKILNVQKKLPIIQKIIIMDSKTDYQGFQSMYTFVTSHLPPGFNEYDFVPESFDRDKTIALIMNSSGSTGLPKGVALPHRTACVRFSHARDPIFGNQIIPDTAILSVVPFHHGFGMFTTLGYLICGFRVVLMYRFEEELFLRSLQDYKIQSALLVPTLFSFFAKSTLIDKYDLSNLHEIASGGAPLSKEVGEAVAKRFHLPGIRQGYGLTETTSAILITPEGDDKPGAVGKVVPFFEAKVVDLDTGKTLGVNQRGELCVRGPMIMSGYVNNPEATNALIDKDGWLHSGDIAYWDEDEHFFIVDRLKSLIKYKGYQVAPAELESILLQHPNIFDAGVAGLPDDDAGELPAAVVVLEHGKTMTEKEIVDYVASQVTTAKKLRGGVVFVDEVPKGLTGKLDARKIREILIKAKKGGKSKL
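Purified P. pyralis luciferase, 10 nM final, with Km-level 10 uM D-luciferin and 10 uM ATP in 50 mM Tris acetate pH 7.5, 10 mM Mg acetate, 0.01% Tween-20, 0.05% BSA; 6-point qHTS titration about 60 µM downward; luminescence read.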
Starred values were filed as active, the others as inactive; ? = inconclusive; nt = no result shown; ! = a repeat was not active; [ ] = another dose, or the depositor's remark. Hits are enriched below; roughly 7.5% of the tested compounds scored in any of these assays. Calls come from the whole dose curve; as a rule, active = well fitted curve in the direction sought with a large enough effect; inconclusive = small, poorly fitted or top-dose-only effect, or another doubt; inactive = no such curve, though single readings can be large; an effect the other way counts as inactive or inconclusive. Potency is the fitted concentration of half-maximal effect.

SMILES	Rab9 prom act	NPC1 prom act	SMN2 splice enh	ELG1 genotox	Luc counter	FLuc counter
Cc1nc(C)c(-c2csc(Nc3ccc(N)cc3)n2)s1	22%	?	nt	4%	nt	11µM*
Clc1cc(Cl)cc(Nc2ncnc(-n3cccc3)n2)c1	-6%	23%	nt	-1%	nt	-4%
C/C(=N/Nc1cc(-c2ccccc2)nc(-c2ccccc2)n1)c1ccc(O)cc1	-3%	-5%	nt	0%	-1%	11µM*
O=C(Cc1ccc(F)cc1)NCCc1csc(-c2cccc(F)c2)n1	nt	nt	nt	nt	nt	-3%
COc1ccc(NC(=O)c2ccc3c(c2)OCCO3)cc1OC	2.2µM*	1.4µM*	nt	5.6µM*	nt	2.7µM*
CCCNc1nc(N)nc(-c2cc(Cl)ccc2OC)n1	-4%	2%	6%	-1%	-4%	11%
O=C(NC(=S)Nc1cc([N+](=O)[O-])ccc1O)c1cccnc1	?	19%	-6%	8%	1%	17µM*
O=C(COc1ccccc1)Nc1ccncc1	-3%	-2%	nt	-1%	-7%	-10%
CC(C)(C)c1ccc(C(=O)NC(=S)N2CCOCC2)cc1	2.2µM*	2.2µM*	nt	8.2µM*	nt	9.5µM*
O=C1CSC(c2ccccc2)N1c1nnc(C23CC4CC(CC(C4)C2)C3)s1 (centres undefined)	3%	-1%	-6%	4%	-6%	3%
Cc1ccc(Oc2ccc(OCC(=O)Nc3ccncc3)cc2)cc1	nt	nt	nt	3%	nt	nt
O=C(Cc1ccccc1)Nc1nc2ccccc2s1	27%	25%	?	13%	1%	27µM*
O=C1NC2(CCCCC2)C(=O)N1/N=C/c1ccc(O)cc1O	0%	0%	-4%	-2%	-6%	17µM*
CN(C)c1ccc(/C=C(\C#N)c2nc3ccccc3c(=O)[nH]2)cc1	nt	nt	-3%	nt	nt	0.3µM*
Cc1ccc(C2=N/C(=C\c3cccs3)C(=O)N2Nc2ccccc2)cc1	15%	0%	-1%	-2%	1%	-20%
COCCNC(=O)CN1C(=O)COc2ccc(S(=O)(=O)N3CCCCCC3)cc21	-2%	0%	-3%	0%	nt	-5%
Cc1ccc2onc(CNC(=O)N3CCN(c4cccc(C)c4C)CC3)c2c1	nt	nt	nt	nt	nt	-11%
C#C[C@]1(O)CC[C@H]2[C@@H]3CCC4=Cc5oncc5CC4(C)[C@H]3CCC21C (some centres undefined)	-21%[46.1 µM]	-19%[46.1 µM]	nt	nt	nt	nt
Cc1cnn(C(=S)NCc2ccc(Cl)cc2)c1	1%	-1%	-25%	-5%	-6%	-13%
Cc1ccc(Cn2c(C)c3cnn(CC(=O)NCCc4ccc(Cl)cc4)c(=O)c3c2C)cc1	nt	nt	3%	nt	nt	-7%
COc1ccc(C(=O)Nc2cccc3ccccc23)cc1	?	?	nt	13%	nt	19µM*
COc1cc(C(=O)Nc2c(C(=O)Nc3ccccc3F)oc3ccccc23)cc(OC)c1OC	nt	nt	-2%	nt	nt	-19%
N/C(=N\OC(=O)c1cccs1)c1cccc([N+](=O)[O-])c1	26%	21%	20%	?	-5%	3.4µM*
CCn1cc([N+](=O)[O-])c(C(=O)Nc2nc3ccc(OC)cc3s2)n1	0.32µM*	0.4µM*	-4%	7%	-3%	24µM*
CC(=O)c1cc(C)oc1C	nt	nt	18%	nt	nt	nt
SMILES	Rab9 prom act	NPC1 prom act	SMN2 splice enh	ELG1 genotox	Luc counter	FLuc counter
CCc1nn(Cc2c(C)cc(C)cc2C)c(=O)c2cc3cc(C)ccc3n12	nt	nt	3%	nt	nt	1%
Cc1ccc(NC(=O)c2c(Cl)nc3ccccn23)cc1	?	19%	13µM*	?	-1%	11µM*
O=C(NC1CCCCC1)c1ccc(CSc2nc3ccncc3n2Cc2cccc(F)c2)cc1	nt	nt	17%	nt	nt	?
Cc1ccc(-c2csc(=S)[nH]2)cc1	?	3.2µM*	nt	?	nt	?
Clc1ccc(-c2cn3cc(Br)ccc3n2)cc1Cl	2.2µM*	4µM*	2.2µM*	0.82µM*	-21%	0.21µM*
COc1ccc(-c2cc(=O)c3cc(OC)ccc3o2)cc1	0.25µM*	0.5µM*	0.89µM*!	?	-6%	0.21µM*
CN(CC(=O)Nc1ccc(N2CCOCC2)cc1)C(=O)c1cc2c(s1)CCCC2	4%	-2%	nt	4%	nt	-17%
CCCC(=O)Nc1nnc(-c2ccc3c(c2)OCO3)s1	?	22%	nt	?	nt	-14%
O=C(O)c1ccc(-c2ccccc2C(F)(F)F)s1	nt	nt	nt	nt	2%[39.9 µM]	nt
C/C(=N\NC(=O)C1=NNC(=O)C1C)c1cccs1 (centres undefined)	4µM*	?	?	?	10µM*	?
O=C(NCc1cccc(Cl)c1)c1c2c(nc3ccccc13)C(=O)N(C1CCCCC1)C2	nt	nt	nt	nt	nt	1%
O=C(Nc1cccc(F)c1)N1CC2(CCN(C(=O)c3ccncc3)CC2)C1	nt	nt	-32%	nt	-1%	nt
CCCn1c(=O)c(C(=O)N/N=C/c2ccccc2F)c(O)c2ccccc21	2.2µM*	?	13µM*	?	-1%	-7%
O=C(Nc1ccc2c(c1)OCO2)N1CCN(Cc2ccco2)CC1	0.79µM*	?	nt	?	nt	0.95µM*
Cc1ccc(O)c(-c2cc(C(=O)Nc3cccnc3)[nH]n2)c1	2.2µM*	2.8µM*	nt	?	nt	5.4µM*
O=C(Nc1cccc2nsnc12)c1ccc2c(c1)OCO2	?	?	9%	9%	-15%	17µM*

High-throughput results (PubChem BioAssay)
